In PubChem BioAssay AID602198 (NMMLSC, 2012):
Results with a measured potency or affinity are listed apart. Calls of active or inactive are those of the source. How the calls were made is not given here.

Assay: yeast V-ATPase proton pumping modulator potency, dose response, S. cerevisiae, pHLuorin, cherry pick 2 (AID 602198)
Conditions: pHLuorin vacuolar pH fluorescence; series mostly up to 33.1 µM; response (V-ATPase modulation): at the top concentration

| Structure (SMILES) | response (V-ATPase modulation) |
| --- | --- |
| O=[N+]([O-])c1ccc2c(c1)-c1ccccc1C2=NO | 104% (inactive) |
| CC1=NOC(=O)/C1=C\c1ccccc1 | 29% (inactive) |
| CC1(C)CC(=O)C(C(C2=C(O)CC(C)(C)CC2=O)c2cccs2)C(=O)C1 (centres undefined) | 24% (inactive) |
| COc1ccc2nc(N3CCN(C(=O)c4ccc([N+](=O)[O-])o4)CC3)sc2c1 | 16.6% (inactive) |
| Cc1ccc2oc(C(=O)N(C)Cc3ccc(C)o3)c(C)c2c1 | 11.7% (inactive) |
| O=C1Oc2ccccc2C(=O)/C1=C/c1ccccc1O | 38.5% (inactive) |
| O=C(O)c1ccc(/C=N/N2CCN(C3c4ccccc4-c4ccccc43)CC2)cc1 | 36.4% (inactive) |
| O=C(c1ccc([N+](=O)[O-])o1)N1CCN(c2nc3c(Cl)cccc3s2)CC1 | 25.8% (inactive) |
| O=C(NC1CCCCC1)c1c(O)nc2sccn2c1=O | -0.55% (inactive) |
